Screening results (PubChem)
TDP1 cell CPT – DT40-hTDP1 cell growth loss with CPT; chicken DT40 Tdp1-/-;hTDP1 cells + 20 nM CPT, ATP luminescence, 48 h; Potency, µM (highest dose often 46.2 µM), inactives show top-dose activity change, negative = growth inhibition, actives largely listed as inhibitors; 420,000 tested, 12% active; also: potency is read from the fitted curve at half-maximal effect; nearly all actives have a fitted effect of over 55% in size
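Cell growth measured by CellTiter-Glo luminescence after a minimum 48 h, 37 C compound exposure with 20 nM CPT in Tdp1-knockout DT40 cells stably expressing hTDP1, seeded 400/well; qHTS titration format.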
VP16 counter – counter-screen for ROR gamma inhibitors: Gal4-VP16 reporter; 310,000 tested, 3.5% active; Drosophila S2 Gal4-VP16 UAS-luciferase, luminescence, 20 h; Potency, µM (titrated, usually from 53.6 µM), without a hit: top-dose activity, negative = inhibition, usual class: inhibitors;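 also: Gal4-VP16 expression switched on by copper sulfate through the metallothionein promoter; potency is read from the fitted curve at half-maximal effect; nearly all actives have a fitted effect of over 50% in size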
RORgamma inh – blocks mouse ROR gamma transcriptional activity | P51450 | Drosophila S2 Gal4-RORgamma UAS-luciferase reporter, 20 h | Potency, µM (titrated, usually from 53.6 µM), for the others: top-dose activity change, negative = inhibition, most hits filed as inhibitors | 310,000 tested, 5.4% active | AID 2551; also: potency is read from the fitted curve at half-maximal effect; nearly all actives have a fitted effect of over 60% in size
Target sequence (P51450 whole entry, looked up, the tested form may be a part): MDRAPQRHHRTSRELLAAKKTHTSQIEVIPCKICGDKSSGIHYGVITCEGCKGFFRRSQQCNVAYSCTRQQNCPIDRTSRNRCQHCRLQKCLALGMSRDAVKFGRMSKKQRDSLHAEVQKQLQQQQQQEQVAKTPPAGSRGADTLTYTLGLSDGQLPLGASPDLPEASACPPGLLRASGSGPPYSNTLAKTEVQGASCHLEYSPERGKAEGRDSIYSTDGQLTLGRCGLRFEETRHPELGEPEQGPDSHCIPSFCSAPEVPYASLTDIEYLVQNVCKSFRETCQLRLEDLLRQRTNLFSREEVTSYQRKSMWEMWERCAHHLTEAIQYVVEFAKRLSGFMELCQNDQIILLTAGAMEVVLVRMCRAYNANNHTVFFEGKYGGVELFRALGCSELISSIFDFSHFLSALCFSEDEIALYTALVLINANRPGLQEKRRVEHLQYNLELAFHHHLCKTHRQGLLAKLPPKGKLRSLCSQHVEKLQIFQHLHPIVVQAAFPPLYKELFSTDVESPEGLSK
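Luciferase reporter read in Schneider cells carrying Gal4-RORγ (mouse) and UAS-Photinus luciferase; cells given compound 1 h before 700 uM copper sulfate induction, then incubated 20 h at ambient temperature.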
ELG1 repair inh – ELG1-dependent DNA repair inhibition; 330,000 tested, 2.3% active; Potency, µM (doses to about 46.1 µM), for the others: top-dose activity change, negative = inhibition, actives largely listed as inhibitors; HEK293T ELG1-luciferase reporter, luminescence, 16 h; DNA damage induced by 5-fluorouridine; AID 504467; also: potency is read from the fitted curve at half-maximal effect; nearly all actives have a fitted effect of over 55% in size
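In this reporter screen, reduction of luminescence relative to DMSO vehicle indicated activity. Compounds and 5-fluorouridine were added together to 2,000 cells per well, incubated for 16 hr at 37 °C, then developed with ONE-Glo.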
IL-1B inflam inh – inflammasome signaling inhibition, IL-1 beta readout; THP-1 LPS/ATP IL-1B secretion, AlphaLISA, 16 h; active compounds read low; activity change, % at 57.5 µM; 360,000 tested, 4.7% active; in the data active = activity change below about -50%; inconclusive = mostly about -30% to -49%
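Secreted IL-1B measured by AlphaLISA bead assay after 16 h compound exposure of THP-1 cells; compounds (final up to 57.5 uM) added 1 h before LPS (250 ng/mL) and ATP (1.25 mM) stimulation; lower signal means less secretion.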
TDP1 cell noCPT – qHTS for Inhibitors of human tyrosyl-DNA phosphodiesterase 1 (TDP1): qHTS in cells in absence of CPT; AID 686978, 2013; 420,000 tested, 15% active; Potency, µM (highest dose often 46.2 µM), inactives show at the highest dose activity change, negative = growth inhibition, hits mostly inhibitors; DT40 Tdp1-/- hTDP1 cells, no CPT, ATP luminescence, 48 h; also: potency is read from the fitted curve at half-maximal effect; nearly all actives have a fitted effect of over 55% in size
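Chicken DT40 Tdp1-/- cells stably complemented with human TDP1 were seeded at 400 cells/well with DMSO in place of 20 nM camptothecin. After compound pinning, cells grew at least 48 hr at 37 °C; viability read by CellTiter-Glo luminescence.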
An asterisk follows results filed as active; i = inactive; u = inconclusive; x = no result given; [ ] = remark or other dose. Hits are enriched below; roughly 21% of the tested compounds scored in any of these assays. Unless noted, calls follow the shape of the dose curve; as a rule, active = well fitted curve in the direction sought with a large enough effect; inconclusive = small, poorly fitted or top-dose-only effect, or another doubt; inactive = no such curve, though single readings can be large; an effect the other way counts as inactive or inconclusive. % is scaled to controls: 0 for no effect and ±100 for the full control effect.

SMILES	TDP1 cell CPT	VP16 counter	RORgamma inh	ELG1 repair inh	IL-1B inflam inh	TDP1 cell noCPT
O=C(NN=Cc1ccc(N(CCCl)CCCl)cc1Cl)c1cccnc1	u	x	x	x	-6	23µM*
CCCCCCC(=O)CCCCCC/C=C/C[C@@H](O)[C@H](O)[C@@](N)(CO)C(=O)O	u	-4%	-6%	x	x	u
O=C(CN1CC=C(c2ccccc2)CC1)Nc1cc(Cl)ccc1Cl	u	1%	-28%	-2%	i	16µM*
CCCCc1ccc2[nH]cc(CCN)c2c1	21µM*	0%	27%	1%	-89*	21µM*
CSc1ncc(CN2CCCC(C(=O)c3sccc3C)C2)cn1 (stereo unspecified)	u	12%	3%	-10%	54	u
Cc1ccnc(NC(=O)CCCc2ccc(N(CCCl)CCCl)cc2)n1	0.23µM*	x	x	x	3	0.58µM*
CC(=O)OC1CC[C@@]2(C)C3CC[C@]4(C)C(=O)CCC4C3CC[C@H]2C1 (stereo partly specified)	u	u	-21%	x	x	-1%
CCOc1ccc(-c2cc(C(=O)N3CCC4(CC3)OCCO4)c3ccccc3n2)cc1	5.2µM*	x	x	x	18	u
N[C@H](CCCCCP(=O)(O)O)C(=O)O	-6%	-9%	19%	x	x	0%
Cc1ccc(N2C(=O)NC(=O)/C(=C\c3cc(C)n(-c4sc5c(c4C#N)CCCC5)c3C)C2=O)cc1	u	-3%	35%	17%	-84*	u
O=[N+]([O-])c1nccn1CO[C@@H](CO)[C@H](O)CO	u	x	x	x	x	2%
Cc1cc(C(=O)Nc2ccccc2)nn1C(C)(C)C	-1%	-8%	-16%	u	-4	-28%
CC(C)C[C@H]1C(=O)N2CCCC2[C@]2(O)O[C@](NC(=O)[C@@H]3C=C4c5cccc6[nH]cc(c56)CC4N(C)C3)(C(C)C)C(=O)N12 (stereo partly specified)	u	3%	15%	-5%	-7	16µM*
C[C@]12C[C@@H](O)[C@H](O)CC1=CCC1C2CC[C@@]2(C)C1CC[C@@H]2O (stereo partly specified)	-29%	x	x	-3%	30	-18%
COc1cccc(Cn2c(=O)oc3ccccc32)c1	2%	4%	13%	u	-4	-4%
CCCCCCOc1ccc(CN2CCN(CC)CC2)cc1	u	-19%	-28%	u	u	23µM*
CCOP(=S)(OCC)Oc1cc(C)oc(=O)c1Cl	u	0%	11%	-8%	7	u
Cc1ccccc1-n1nc(C)c2c1NC(=O)CSC2c1ccccc1C(F)(F)F (stereo unspecified)	26µM*	x	x	x	x	u
CCC(c1nnnn1Cc1ccccc1)N1CCC2(CC1)C(=O)NCN2c1ccccc1 (stereo unspecified)	u	x	x	x	18	u
COC(=O)C1=C(c2ccc(Cl)c(C(F)(F)F)c2)C[C@@H]2CC[C@H]1N2C(=O)NCCOc1ccccc1Cl	u	x	x	u	-82*	u
CC(C)(C)C(O)C(Cc1ccc(Cl)cc1Cl)n1cncn1 (stereo unspecified)	x	0%	18%	x	x	x
CC(C)C[C@@H]1COc2cc(N3CCN(C)CC3)ccc2S(=O)(=O)N1	-14%	x	x	x	4	-24%
O=c1[nH]c2sccc2c2ccccc12	x	-2%	3%	x	x	x
O=C(CCN1CC1)OCCOC(=O)CCN1CC1	5.2µM*	x	x	x	-3	4.6µM*
CCOc1ccc(-n2c(-c3cccs3)nc3ccccc3c2=O)cc1	u	6%	-10%	-6%	22	u
SMILES	TDP1 cell CPT	VP16 counter	RORgamma inh	ELG1 repair inh	IL-1B inflam inh	TDP1 cell noCPT
CCn1ccnc1CN1CCCC(C(=O)c2ccc(SC)cc2)C1 (stereo unspecified)	u	6.3µM*	1.6µM*	0%	-1	18µM*
COc1cc2nc(N3CCCN(C)CC3)nc(N(C)C3CCN(C)CC3)c2cc1OC	6.3µM*	x	x	x	x	6.3µM*
COc1ccc(OC)c(N2C(=O)NC(=O)C3(Cc4cc(C)ccc4N(C)C3)C2=O)c1 (stereo unspecified)	u	-3%	2%	-25%	7	u
CCc1cc2c(s1)-n1c(C)nnc1CN=C2c1ccccc1Cl	u	x	x	x	x	-19%
Cc1cccc(CCNCc2cc3ccc(C)cc3[nH]c2=O)c1	23µM*	-26%	u	u	-12	u
Cc1cccc(NP(=O)(Oc2ccccc2F)Oc2ccccc2F)c1	u	-19%	u	18µM*	-99*	u
O=C1NC(=O)N(CCc2ccc(F)cc2)C(=O)/C1=C/c1ccco1	u	2%	7%	u	-53*	u
c1ccc(C2(N3CCCCC3)CCCCC2)cc1	3%	x	x	3%	15	-18%
COC(=O)C1=CN(c2ccc(C(C)(C)C)cc2)C(N)=C(C#N)C1c1cccc([N+](=O)[O-])c1 (stereo unspecified)	u	x	x	x	-16	23µM*
